Assay results published in the supplement of paper PMC11732987, “Enantioselective OTUD7B fragment discovery through chemoproteomics screening and high-throughput optimisation” (Communications Chemistry, 2025).

Tests used:
Assay in all cases: log2 ratio of Biotin-Ahx-Ub-VS probe labelling (fragment/DMSO); higher = less target engagement (more negative = stronger competition), active = hit call of the paper (q ≤ 0.05, log2 ratio ≤ -1)
Details in all cases: compound concentration: 200 uM; treatment time: 3 h
OTUD6B = molecular target: T1, OTUD6B (UniProt Q8N6M0)
T1 sequence (whole entry): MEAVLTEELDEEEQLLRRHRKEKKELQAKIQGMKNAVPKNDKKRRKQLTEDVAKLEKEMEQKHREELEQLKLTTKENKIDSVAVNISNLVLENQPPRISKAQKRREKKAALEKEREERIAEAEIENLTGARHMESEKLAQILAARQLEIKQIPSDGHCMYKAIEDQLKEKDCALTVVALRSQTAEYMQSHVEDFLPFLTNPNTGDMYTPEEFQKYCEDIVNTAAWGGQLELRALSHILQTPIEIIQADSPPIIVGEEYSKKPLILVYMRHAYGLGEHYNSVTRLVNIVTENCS
Summary of the method: (§1)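 Fragment (200 µM) or vehicle was incubated for 3 h with triplicate HEK293T lysate samples of 495 µg, which were then treated with Biotin-Ahx-Ub-VS at 0.5 µM final for 1 h. Labelled DUBs were enriched on NeutrAvidin, digested with LysC and trypsin, and analysed by diaPASEF LC-MS/MS. Values are average log2 fragment/vehicle ratios from an unpaired t-test on global-median-normalised Spectronaut label-free quantities, using proteins with ≥2 unique peptides.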

OTUD7B = molecular target: T2, OTUD7B (UniProt Q6GQQ9)
T2 sequence (whole entry): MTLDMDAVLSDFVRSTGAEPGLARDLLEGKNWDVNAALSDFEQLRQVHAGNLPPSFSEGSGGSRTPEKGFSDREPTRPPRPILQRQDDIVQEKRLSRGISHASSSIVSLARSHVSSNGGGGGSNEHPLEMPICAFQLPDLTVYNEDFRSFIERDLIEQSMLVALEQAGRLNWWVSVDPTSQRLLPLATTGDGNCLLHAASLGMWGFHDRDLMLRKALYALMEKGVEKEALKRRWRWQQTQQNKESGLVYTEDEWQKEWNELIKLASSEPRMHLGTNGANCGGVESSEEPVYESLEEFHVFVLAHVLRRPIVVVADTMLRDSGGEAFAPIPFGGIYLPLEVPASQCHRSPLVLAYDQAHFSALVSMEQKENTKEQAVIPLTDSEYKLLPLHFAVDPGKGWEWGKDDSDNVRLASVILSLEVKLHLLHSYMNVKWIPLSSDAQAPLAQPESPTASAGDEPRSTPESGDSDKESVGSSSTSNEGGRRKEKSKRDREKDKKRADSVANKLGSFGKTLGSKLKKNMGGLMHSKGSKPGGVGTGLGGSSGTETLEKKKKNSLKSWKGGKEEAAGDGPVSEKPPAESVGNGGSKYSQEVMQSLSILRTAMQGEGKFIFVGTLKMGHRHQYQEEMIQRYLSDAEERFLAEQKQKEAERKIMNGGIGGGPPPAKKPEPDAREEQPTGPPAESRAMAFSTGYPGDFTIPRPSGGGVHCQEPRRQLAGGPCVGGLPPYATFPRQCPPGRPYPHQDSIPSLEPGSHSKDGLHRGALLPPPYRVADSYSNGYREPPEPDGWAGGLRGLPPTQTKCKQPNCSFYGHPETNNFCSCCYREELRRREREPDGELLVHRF
Summary of the method: as §1

PRPF8 = PRPF8 (UniProt Q6P2Q9)
Summary of the method: as §1

PSMD7 = molecular target: T3, PSMD7 (UniProt P51665)
T3 sequence (whole entry): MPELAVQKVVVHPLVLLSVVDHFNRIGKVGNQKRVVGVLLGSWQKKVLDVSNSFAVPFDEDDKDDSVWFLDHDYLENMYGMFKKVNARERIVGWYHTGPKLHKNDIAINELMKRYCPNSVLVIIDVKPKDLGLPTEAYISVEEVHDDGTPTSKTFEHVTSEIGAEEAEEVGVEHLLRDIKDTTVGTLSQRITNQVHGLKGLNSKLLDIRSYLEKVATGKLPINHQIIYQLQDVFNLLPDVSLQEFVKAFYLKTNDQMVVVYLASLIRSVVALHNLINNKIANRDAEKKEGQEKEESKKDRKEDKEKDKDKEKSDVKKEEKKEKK
Summary of the method: as §1

UCHL1 = UCHL1 (UniProt P09936)
Chain of UCHL1 (P09936 whole entry, looked up): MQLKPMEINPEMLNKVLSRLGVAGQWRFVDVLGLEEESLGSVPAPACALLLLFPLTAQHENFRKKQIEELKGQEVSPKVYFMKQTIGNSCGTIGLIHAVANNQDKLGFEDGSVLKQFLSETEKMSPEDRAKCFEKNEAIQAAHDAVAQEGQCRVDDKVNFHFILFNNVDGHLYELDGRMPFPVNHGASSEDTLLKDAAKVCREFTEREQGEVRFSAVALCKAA
Summary of the method: as §1

UCHL3 = molecular target: T4, UCHL3 (UniProt P15374)
T4 sequence (whole entry): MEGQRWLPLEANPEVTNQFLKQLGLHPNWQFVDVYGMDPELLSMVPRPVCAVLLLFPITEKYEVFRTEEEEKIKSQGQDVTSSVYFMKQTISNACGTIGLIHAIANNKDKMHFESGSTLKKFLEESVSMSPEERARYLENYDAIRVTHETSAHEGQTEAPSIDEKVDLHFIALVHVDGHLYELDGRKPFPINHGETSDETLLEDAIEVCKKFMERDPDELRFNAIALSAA
Summary of the method: as §1

UCHL5 = molecular target: T5, UCHL5 (UniProt Q9Y5K5)
T5 sequence (whole entry): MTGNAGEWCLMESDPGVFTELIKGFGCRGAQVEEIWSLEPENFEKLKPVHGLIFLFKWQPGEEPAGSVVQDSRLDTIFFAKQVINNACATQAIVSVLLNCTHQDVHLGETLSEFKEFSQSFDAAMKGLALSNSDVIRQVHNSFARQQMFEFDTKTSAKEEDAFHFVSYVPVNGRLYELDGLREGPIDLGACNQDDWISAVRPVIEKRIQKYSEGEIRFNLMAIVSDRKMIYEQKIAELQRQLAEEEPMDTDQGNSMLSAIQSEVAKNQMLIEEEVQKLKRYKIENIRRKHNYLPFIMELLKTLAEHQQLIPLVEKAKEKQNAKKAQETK
Summary of the method: as §1

USP10 = USP10 (UniProt Q14694)
Chain of USP10 (Q14694 whole entry): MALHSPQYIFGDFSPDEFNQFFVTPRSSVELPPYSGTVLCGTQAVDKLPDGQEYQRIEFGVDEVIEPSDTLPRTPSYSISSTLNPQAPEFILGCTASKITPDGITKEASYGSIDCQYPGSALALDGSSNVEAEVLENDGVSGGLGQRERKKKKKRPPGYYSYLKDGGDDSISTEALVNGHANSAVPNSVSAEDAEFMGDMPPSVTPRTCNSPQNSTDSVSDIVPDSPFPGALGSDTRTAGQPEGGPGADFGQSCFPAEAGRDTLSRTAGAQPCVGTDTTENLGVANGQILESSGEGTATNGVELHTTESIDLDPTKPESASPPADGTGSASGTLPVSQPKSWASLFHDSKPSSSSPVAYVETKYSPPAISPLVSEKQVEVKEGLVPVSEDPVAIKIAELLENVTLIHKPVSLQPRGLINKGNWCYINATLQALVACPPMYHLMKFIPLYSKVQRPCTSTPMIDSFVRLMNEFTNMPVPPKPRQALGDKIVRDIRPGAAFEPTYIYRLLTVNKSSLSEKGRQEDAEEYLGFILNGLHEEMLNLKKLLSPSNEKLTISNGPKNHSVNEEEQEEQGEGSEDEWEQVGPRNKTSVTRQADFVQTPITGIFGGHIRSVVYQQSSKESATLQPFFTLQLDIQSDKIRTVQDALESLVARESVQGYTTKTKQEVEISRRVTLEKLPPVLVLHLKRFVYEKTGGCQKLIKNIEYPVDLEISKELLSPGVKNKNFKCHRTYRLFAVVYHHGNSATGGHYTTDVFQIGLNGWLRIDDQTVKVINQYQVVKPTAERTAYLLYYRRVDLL
Summary of the method: as §1

USP15 = molecular target: T6, USP15 (UniProt Q9Y4E8)
T6 sequence (whole entry): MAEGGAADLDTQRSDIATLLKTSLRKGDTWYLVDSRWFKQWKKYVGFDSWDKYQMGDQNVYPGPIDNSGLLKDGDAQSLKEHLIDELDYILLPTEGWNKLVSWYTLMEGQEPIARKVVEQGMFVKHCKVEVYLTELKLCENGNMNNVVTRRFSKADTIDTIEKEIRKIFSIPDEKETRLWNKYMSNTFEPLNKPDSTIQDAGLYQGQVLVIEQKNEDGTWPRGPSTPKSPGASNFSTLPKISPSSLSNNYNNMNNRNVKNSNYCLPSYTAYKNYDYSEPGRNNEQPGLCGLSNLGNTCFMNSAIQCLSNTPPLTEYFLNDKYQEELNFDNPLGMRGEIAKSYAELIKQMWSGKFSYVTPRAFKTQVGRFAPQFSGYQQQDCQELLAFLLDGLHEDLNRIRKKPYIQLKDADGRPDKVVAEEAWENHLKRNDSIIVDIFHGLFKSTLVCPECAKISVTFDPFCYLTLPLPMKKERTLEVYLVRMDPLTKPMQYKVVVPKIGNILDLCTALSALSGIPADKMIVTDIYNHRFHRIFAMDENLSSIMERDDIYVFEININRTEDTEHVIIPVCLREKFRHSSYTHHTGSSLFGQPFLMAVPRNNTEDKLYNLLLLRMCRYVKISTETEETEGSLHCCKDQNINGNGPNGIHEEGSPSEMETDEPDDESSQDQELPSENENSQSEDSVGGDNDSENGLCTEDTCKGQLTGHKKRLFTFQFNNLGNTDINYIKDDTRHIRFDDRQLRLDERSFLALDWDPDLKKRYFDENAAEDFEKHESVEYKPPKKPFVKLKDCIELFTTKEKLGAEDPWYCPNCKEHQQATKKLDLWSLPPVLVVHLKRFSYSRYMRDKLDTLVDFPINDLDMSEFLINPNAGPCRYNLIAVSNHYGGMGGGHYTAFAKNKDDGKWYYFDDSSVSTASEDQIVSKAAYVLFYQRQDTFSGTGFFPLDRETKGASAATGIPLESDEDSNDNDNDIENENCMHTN
Summary of the method: as §1

USP16 = USP16 (UniProt Q9Y5T5)
Chain of USP16 (Q9Y5T5 whole entry, looked up): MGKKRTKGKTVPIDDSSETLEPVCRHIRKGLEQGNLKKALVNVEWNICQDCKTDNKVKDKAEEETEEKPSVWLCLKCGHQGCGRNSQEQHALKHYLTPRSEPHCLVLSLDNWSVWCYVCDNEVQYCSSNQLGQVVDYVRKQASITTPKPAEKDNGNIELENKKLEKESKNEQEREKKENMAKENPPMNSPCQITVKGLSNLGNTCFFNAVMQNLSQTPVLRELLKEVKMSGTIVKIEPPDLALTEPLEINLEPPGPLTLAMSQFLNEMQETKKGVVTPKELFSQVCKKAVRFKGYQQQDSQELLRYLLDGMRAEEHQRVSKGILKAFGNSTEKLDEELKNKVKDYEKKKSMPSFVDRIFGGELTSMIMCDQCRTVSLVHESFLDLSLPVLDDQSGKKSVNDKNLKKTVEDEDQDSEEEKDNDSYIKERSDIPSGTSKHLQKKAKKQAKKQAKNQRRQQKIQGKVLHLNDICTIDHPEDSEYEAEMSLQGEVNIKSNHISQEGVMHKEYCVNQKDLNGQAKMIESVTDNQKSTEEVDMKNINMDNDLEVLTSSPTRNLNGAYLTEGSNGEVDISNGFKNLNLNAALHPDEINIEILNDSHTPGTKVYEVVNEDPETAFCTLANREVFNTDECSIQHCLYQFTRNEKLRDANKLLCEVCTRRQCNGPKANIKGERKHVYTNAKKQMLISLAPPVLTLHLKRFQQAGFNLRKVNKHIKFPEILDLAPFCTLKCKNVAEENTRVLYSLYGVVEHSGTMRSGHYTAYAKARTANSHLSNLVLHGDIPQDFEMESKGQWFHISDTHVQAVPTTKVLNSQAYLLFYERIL
Summary of the method: as §1

Measured: log2 ratio of Biotin-Ahx-Ub-VS probe labelling

CC1(NC(=O)CCl)CCS(=O)(=O)C1 (stereo not given)
inactive: OTUD6B -0.893 | PRPF8 -0.0055 | PSMD7 0.0653 | UCHL3 -0.392 | UCHL5 -0.974 | USP10 -0.235 | USP15 -0.845 | USP16 0.0352
active: OTUD7B -1.2 | UCHL1 -2.03
